Data as given in ChEMBL document CHEMBL3988442, “University of Dundee, Small-Polar-MMV Screening Library” (2021).
Screen size: about 48,000 compounds; about 13,000 (27%) showed an effect of 50% or more. The list shows a part of the results.

tested on: Wolbachia pipientis; assay: Anti-Wolbachia Cell-Based Screen; type: functional; parameters: scale not given: in the data most compounds retested in dose-response had high values; details: 5 µM

SMILES | Percent Effect [%]
CNS(=O)(=O)c1cccc(C(C)NCc2cccc(OC)c2)c1 (centres undefined) | 4.426
CCc1ccc(C2CCCCCN2C(=O)CNC(=O)C2CC2)o1 (centres undefined) | -5.222
Cc1cc(N2CCCC2c2nnc3n2CCCCC3)nc(C)n1 (centres undefined) | 112.6
O=C(c1ccoc1)N1CCC(NCc2cccnc2)CC1 | -13.71
O=C(Cc1ccccc1C(F)(F)F)N1CCC2(CC1)[C@H](O)C[C@@H]2O | 113.5
CCn1c(C2CCCN(Cc3cc(C)cc(C)c3)C2)nn(C)c1=O (centres undefined) | 14.99
CC(Cn1ccnc1)NCc1nncn1C1CCCCC1 (centres undefined) | -17.23
Cc1cccc(CN2CCC3(CC2)CC(Oc2cccnc2)C3)n1.O=C(O)C(F)(F)F.O=C(O)C(F)(F)F | -6.69
CC(=O)N1CCc2[nH]nc(C(=O)N3CCOCC3)c2C1 | -13.35
CCc1cnc(N2C[C@H]3CN(Cc4ccc(OC)cc4)C(=O)[C@H]3C2)nc1 | -6.562
CN(C)CCN1C(=O)CO[C@@H]2CN(c3ncc(F)cn3)C[C@H]21 | -1.223
O=C1CCC2(CCCN(c3ncc(F)cn3)CC2)N1Cc1ccccc1 (centres undefined) | -5.866
CCc1ccc(OCC(O)CN2CCN(CC)CC2)cc1 (centres undefined) | 71.19
CNC(=O)[C@@H]1C[C@H](n2cc(-c3ccc(Cl)cc3)nn2)CN1 | 104.7
CCN(C(=O)c1c(Cl)cnn1CC)C(C)C(N)=O (centres undefined) | -13.9
CCc1ccccc1CNC(=O)CNC(=O)C(C)(C)C | -5.244
Cc1cccc(OCCCN2CCC(N(C)Cc3noc(C)n3)C2)c1 (centres undefined) | 112.7
O=c1cc(N2CCCCC2)cnn1CC(O)C(F)(F)F (centres undefined) | 110.9
CC(C)CN1CC(c2nc(-c3ccc(F)cc3)c[nH]2)CC1=O (centres undefined) | -3.521
CCN(C)S(=O)(=O)N1CCCC(CO)(CC=C(C)C)C1 (centres undefined) | -20.38
CC(Nc1nc2c(cnn2C)c(=O)[nH]1)c1ccc(F)cc1 (centres undefined) | -20.73
O=C(Cc1cccs1)NCC1(O)CCSCC1 | 3.486
CCc1nncn1CCNC(=O)Nc1ccc(OC)c(C)c1 | -6.777
CC(C)N1CC(C(=O)N2CCN(CCn3cccc3)CC2)CC1=O (centres undefined) | 11.86
Cc1c(Cl)ccc2ccc(NC(CO)CO)nc12 | -19.83
CCN(Cc1cnn(C)c1)C(=O)c1ccccc1O | -0.8063
Cc1ccc(C(NC(=O)CN2CCc3c(ncn3C)C2)C2CC2)cc1 (centres undefined) | 0.6431
Cn1ccnc1CN(CCO)C(=O)C1CCN(C(=O)C2CC2)CC1 | -5.097
CCN(CC)Cc1cc(=O)n2c(n1)CN(S(=O)(=O)C1CC1)CCC2.O=C(O)C(F)(F)F | 115.6
